# Activity calls are given as the source filed them.
# Columns and labels:
# [1] = test system: Human papillomavirus type 1a protein E7 (residues 44-93); assay: HPV1a E7 fragment binders on microarrays, primary screen, biochemical, small-molecule microarray, residues 44-93, 635 nm fluorescence (AID 1108); conditions: small-molecule microarray binding, fluorescence 635 nm; higher = more signal;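 also: E7 fragment applied at 1 µg/mL in TBST for 1 h at 4 C; score combines spot fluorescence with its signal to noise ratio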
# [2] = modulators of HCV replicon luciferase signal, primary screen, HCV replication inhibitor project, Huh7 cells, luciferase reporter (AID 1109); conditions: 48 h, higher = more signal;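 also: huh7 hepatoma cells harbouring a luciferase neomycin HCV replicon reporter; luciferase luminescence as measure of HCV replicon replication; test concentration not given here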
# [3] = target: Left-right determination factor 2 (Homo sapiens) (UniProt O00292); assay: LEFTY2 binders on small-molecule microarrays, primary screen, biochemical, small-molecule microarray, 635 nm fluorescence scan (AID 1110); conditions: LEFTY2 binding, higher = more signal
# [4] = target: Calmodulin-1 (Homo sapiens) (UniProt P0DP23); assay: CALM1 binders on microarrays, EGTA buffer, profiling panel, biochemical, small-molecule microarray, Cy5-labelled CALM1 (AID 1111); conditions: Cy5-CALM1 binding fluorescence, higher = more signal;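 also: labelled calmodulin applied in Tris saline Tween buffer holding calcium plus EGTA and DTT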
# [5] = target: Calmodulin-1 (Homo sapiens) (UniProt P0DP23); assay: calcium-bound CALM1 binders on microarrays, profiling panel, artefact control for SMM control-protein annotation, biochemical, small-molecule microarray, Cy5-labelled CALM1, plus calcium (AID 1112); conditions: Cy5-CALM1 binding fluorescence, higher = more signal;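 also: score merges spot fluorescence with signal to noise from triplicate slides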
# [6] = small-molecule microarray binders of probe aWnt5a, primary screen, biochemical, biotinylated probe, 635/667 nm fluorescence (AID 1113); conditions: higher = more signal;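 also: score merges 667 nm fluorescence intensity with signal-to-noise per printed feature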
# [7] = small-molecule microarray binders of probe aShh, primary screen, biochemical, biotinylated probe, 635/667 nm fluorescence (AID 1114); conditions: higher = more signal;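 also: probe is biotin-labelled aShh protein from a stem cell growth factor screen; measures binding of labelled protein to compounds printed on the slide; score merges feature fluorescence at 667 nm with signal-to-noise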
# [8] = small-molecule microarray binders of probe aNog, primary screen, biochemical, biotinylated probe, 635/667 nm fluorescence (AID 1115); conditions: higher = more signal;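 also: probe is biotinylated aNog protein used at 0.15 µg/mL for 1 h at 4 C; z-score combines 667 nm fluorescence of each spot with its signal to noise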
# [9] = target: Torsin-1A-interacting protein 1 (Homo sapiens) (UniProt Q5JTV8); assay: LAP1 binders from COS7 cell lysate, primary screen, small-molecule microarray, 635/667 nm fluorescence (AID 1116); conditions: COS7-hLAP1 lysate binding, 635 nm fluorescence, higher = more signal
# [10] = target: Alpha-bungarotoxin (Bungarus multicinctus) (UniProt P60615); assay: alpha-bungarotoxin binders on microarray, profiling panel, artefact control for SMM control protein annotation, biochemical, small-molecule microarray, Alexa647 label, 635/667 nm fluorescence (AID 1117); conditions: alpha-BTX-A647 binding fluorescence, higher = more signal
# [11] = target: Albumin (Bos taurus) (UniProt P02769); assay: bovine serum albumin binders on microarray, profiling panel, artefact control for SMM control protein annotation, biochemical, small-molecule microarray, Alexa647 label, 635/667 nm fluorescence (AID 1118); conditions: BSA-A647 binding, fluorescence 635 nm, higher = more signal;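 also: score merges 667 nm emission intensity and signal-to-noise per printed compound spot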
# [12] = small-molecule microarray binders of probe aXIP, primary screen, biochemical, NeuroSMM set, 635/667 nm fluorescence (AID 1119); conditions: higher = more signal, called active from +8 up or from −8 down;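 also: probe is the protein aXip251-270 applied at 1 µg/mL to compound-printed slides; binding of probe to printed compounds measured as 667 nm fluorescence plus signal to noise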
# [13] = small-molecule binders of probe aNOTCH3, primary screen, biochemical, small-molecule microarray, 635/667 nm fluorescence (AID 1120); conditions: higher = more signal;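 also: probe is a biotin-tagged antibody raised against NOTCH3 rather than NOTCH3 protein; score merges spot fluorescence near 667 nm with spot signal to noise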
# [14] = small-molecule binders of probe aNOTCH2, primary screen, biochemical, small-molecule microarray, 635/667 nm fluorescence (AID 1121); conditions: higher = more signal;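 also: score merges feature fluorescence read at 667 nm with its signal to noise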
# [15] = target: Carbonic anhydrase 2 (Homo sapiens) (UniProt P00918); assay: CAII small-molecule binders, profiling panel, biochemical, small-molecule microarray, Alexa647-labelled CAII (AID 1122); conditions: CAII-A647 binding fluorescence, higher = more signal
# [16] = COS7 lysate on small-molecule microarray, probe aHis, 635 nm (AID 1123); conditions: COS7 cell lysate, fluorescence, higher = more signal;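 also: z-score combines 667nm fluorescence intensity with signal-to-noise per printed compound spot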
# [17] = compound binding in COS7 lysate, probe aLAP1, primary screen, cell lysate, small-molecule microarray (AID 1124); conditions: probe aLAP1, fluorescence, higher = more signal;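 also: lysate comes from COS7 cells expressing LAP1 and is applied at 0.3 µg/mL; score merges spot fluorescence near 667 nm with signal-to-noise over triplicate slides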
# [18] = test system: Sam68 (KHDRBS1); assay: Sam68 small-molecule binders, primary screen, biochemical, small-molecule microarray, 635 nm fluorescence (AID 1125); conditions: small-molecule microarray binding, higher = more signal;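 also: score merges 667 nm channel intensity with signal to noise over triplicate slides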
# [19] = test system: Chordin-like protein 2 (CHRDL2); assay: CHRDL2 small-molecule binders, primary screen, biochemical, small-molecule microarray, 635 nm fluorescence (AID 1126); conditions: small-molecule microarray binding, fluorescence 635 nm; higher = more signal;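 also: printed compound slides probed with Chrdl2 protein at 4 µg/mL for 1 h at 4 C; score merges 667 nm emission intensity with signal to noise over three replicate slides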
# [20] = target: Concanavalin-A (Canavalia ensiformis) (UniProt P02866); assay: ConA small-molecule binders, primary screen, artefact control for SMM control protein annotation, biochemical, small-molecule microarray, Alexa647 label, 635 nm (AID 1127); conditions: ConA-A647 binding fluorescence, higher = more signal;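 also: z combines 667 nm emission intensity with signal-to-noise across three replicate slides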
# Concanavalin-A (Canavalia ensiformis), sequence (P02866 whole entry, looked up): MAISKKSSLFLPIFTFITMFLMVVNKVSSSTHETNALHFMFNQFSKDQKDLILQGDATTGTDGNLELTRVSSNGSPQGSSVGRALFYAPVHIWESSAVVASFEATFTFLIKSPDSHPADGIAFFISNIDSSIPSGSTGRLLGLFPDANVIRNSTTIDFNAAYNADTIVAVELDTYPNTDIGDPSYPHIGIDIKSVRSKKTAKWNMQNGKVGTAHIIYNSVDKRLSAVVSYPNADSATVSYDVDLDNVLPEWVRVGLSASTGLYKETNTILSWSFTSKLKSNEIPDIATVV
# Albumin (Bos taurus), sequence (P02769 whole entry, looked up): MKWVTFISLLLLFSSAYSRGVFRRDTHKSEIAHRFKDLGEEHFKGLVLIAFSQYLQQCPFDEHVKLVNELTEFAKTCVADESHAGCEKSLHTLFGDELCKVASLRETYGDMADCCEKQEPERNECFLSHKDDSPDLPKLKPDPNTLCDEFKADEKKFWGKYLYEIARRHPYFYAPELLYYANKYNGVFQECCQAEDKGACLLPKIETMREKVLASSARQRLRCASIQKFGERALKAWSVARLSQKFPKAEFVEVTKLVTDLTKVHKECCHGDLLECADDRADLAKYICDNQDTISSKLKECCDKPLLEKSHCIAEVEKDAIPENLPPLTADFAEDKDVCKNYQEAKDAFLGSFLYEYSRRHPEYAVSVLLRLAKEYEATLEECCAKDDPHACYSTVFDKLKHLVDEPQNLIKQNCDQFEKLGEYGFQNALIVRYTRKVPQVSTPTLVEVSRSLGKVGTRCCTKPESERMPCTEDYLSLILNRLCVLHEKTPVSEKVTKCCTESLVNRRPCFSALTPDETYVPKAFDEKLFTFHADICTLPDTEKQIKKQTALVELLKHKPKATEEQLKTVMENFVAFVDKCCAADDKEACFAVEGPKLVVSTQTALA
# Left-right determination factor 2 (Homo sapiens), sequence (O00292 whole entry, looked up): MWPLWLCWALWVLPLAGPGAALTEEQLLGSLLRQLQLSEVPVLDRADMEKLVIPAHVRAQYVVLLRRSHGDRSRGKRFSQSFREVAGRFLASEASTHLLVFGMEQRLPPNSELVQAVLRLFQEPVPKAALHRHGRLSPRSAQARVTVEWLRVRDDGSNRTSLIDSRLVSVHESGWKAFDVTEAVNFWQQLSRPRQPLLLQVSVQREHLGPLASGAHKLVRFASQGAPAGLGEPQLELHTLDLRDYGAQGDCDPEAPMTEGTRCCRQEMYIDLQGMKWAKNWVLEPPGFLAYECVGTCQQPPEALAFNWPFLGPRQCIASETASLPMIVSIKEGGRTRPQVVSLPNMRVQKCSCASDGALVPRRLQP
# Torsin-1A-interacting protein 1 (Homo sapiens), sequence (Q5JTV8 whole entry, looked up): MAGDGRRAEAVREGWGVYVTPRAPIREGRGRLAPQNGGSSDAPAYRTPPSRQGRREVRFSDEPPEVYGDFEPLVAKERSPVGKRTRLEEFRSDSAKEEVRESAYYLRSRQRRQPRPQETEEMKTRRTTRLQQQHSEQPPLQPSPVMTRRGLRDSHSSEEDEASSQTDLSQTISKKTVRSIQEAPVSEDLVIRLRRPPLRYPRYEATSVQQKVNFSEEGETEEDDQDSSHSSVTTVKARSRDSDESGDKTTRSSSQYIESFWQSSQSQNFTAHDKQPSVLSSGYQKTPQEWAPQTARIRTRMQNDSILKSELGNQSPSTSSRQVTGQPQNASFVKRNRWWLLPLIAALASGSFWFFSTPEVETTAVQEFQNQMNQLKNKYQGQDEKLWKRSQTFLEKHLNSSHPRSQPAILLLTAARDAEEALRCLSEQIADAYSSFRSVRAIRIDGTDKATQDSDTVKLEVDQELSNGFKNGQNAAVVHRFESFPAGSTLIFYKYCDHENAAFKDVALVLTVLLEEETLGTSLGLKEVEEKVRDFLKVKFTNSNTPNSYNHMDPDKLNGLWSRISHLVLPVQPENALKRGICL
# Alpha-bungarotoxin (Bungarus multicinctus), sequence (P60615 whole entry, looked up): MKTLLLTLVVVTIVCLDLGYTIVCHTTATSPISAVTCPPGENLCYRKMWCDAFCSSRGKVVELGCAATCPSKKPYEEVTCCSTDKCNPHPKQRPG
SMILES,composite z-score [1],z-score [2],composite z-score [3],composite z-score [4],composite z-score [5],composite z-score [6],composite z-score [7],composite z-score [8],composite z-score [9],composite z-score [10],composite z-score [11],composite Z-score [12],composite z-score [13],composite z-score [14],composite z-score [15],composite z-score [16],composite z-score [17],composite z-score [18],composite z-score [19],composite z-score [20]
COC(=O)[C@@]1(Cc2ccc(OC)cc2)[C@H]2c3cc(C(=O)N4CCCC4)n(Cc4ccc(Cl)c(C(F)(F)F)c4)c3C[C@H]2CN1C(=O)c1ccccc1,1.47,-2,0.0524,2.74,1.35,0.207,0.165,2.07,1.98,1.62,1.05,0.0685 (inactive),0.322,0.162,0.696,3.2,1.16,1.29,-0.754,1.2
Cc1ccc(S[C@]2(C(=O)NCc3ccccc3)CC(=O)N(Cc3ccccc3C(F)(F)F)[C@@H]2c2ccc(CO)cc2)cc1,-0.0905,-1.46,-1.86,-0.488,0.272,-0.0778,-0.221,0.381,0.328,-0.191,-0.17,0.131 (inactive),-0.413,0.0022,-0.333,0.397,-0.618,0.199,-1.77,-0.586
Cc1ccccc1C(O)C1C=CC2C(=O)N(c3ccccc3)C(=O)C2N1Nc1ccccc1 (stereo not given),0.0932,1.31,0.256,2.12,0.585,0.0437,0.108,0.189,1.54,1.1,0.944,0.738 (inactive),0.312,-0.0485,0.781,2.94,0.0139,1.29,-0.147,1.14
C[C@@H]1ON(c2ccc(I)cc2)[C@H](c2cccc(NC(=O)OCC3c4ccccc4-c4ccccc43)c2)[C@H]1C(=O)N1C(=O)OC[C@H]1Cc1ccccc1,0.531,-0.31,0.678,0.224,-0.435,-0.142,-0.0866,-0.285,0.246,-0.0652,-0.0188,-0.222 (inactive),0.0276,-0.126,0.456,0.367,0.111,0.668,0.926,1.01
CC1CC/C=C\[C@H]2OC34C=CCN(c5ccc(Cl)cc5)C(=O)[C@H]3N(CCCCCCO)C(=O)[C@]4(C)C2C(=O)O1 (stereo not given in full),0.0258,-0.0973,-1.56,-0.249,0.864,-0.262,-0.138,0.0112,-0.377,-0.856,-0.685,0.0185 (inactive),-0.314,0.309,0.3,0.383,-0.17,-0.552,-0.742,-0.241
C=CC[C@@]1(C(=O)N(C)C)N=C(c2ccc(OCCCO)cc2)O[C@@H]1c1ccccc1CN=[N+]=[N-],1.42,-2.67,0.681,1.79,0.366,0.0293,0.246,0.0919,1.23,1.35,0.738,0.153 (inactive),0.438,0.0674,0.397,2.48,0.71,1.33,-0.201,1.12
C=C(/C(=C/C[C@@H](OC(C)=O)c1cccc(OCCO)c1)c1cnc2ccccc2c1)C(C)C,0.858,-1.96,0.54,-0.24,-0.51,-0.0045,-0.0709,-0.326,1.02,1.3,0.286,0.19 (inactive),-0.0787,-0.124,0.803,1.26,-0.149,0.869,1.38,0.629
CCOC(=O)c1cn(C[C@H](Cc2ccccc2)NC(=O)N[C@H](CO)CCc2oc(C(C)=O)c(C(=O)OC)c2C(=O)OC)nn1,1.39,0.404,0.896,-0.0815,-0.471,-0.0816,-0.0553,-0.158,0.866,0.491,0.576,0.511 (inactive),0.269,-0.123,0.443,1.57,0.131,1.3,1.17,0.883
COC(=O)[C@@]1(Cc2ccccc2)N=C(c2ccc(OCCCO)cc2)O[C@H]1c1ccccc1CN=[N+]=[N-],1.36,-3.42,0.024,-0.0422,-0.193,-0.0792,-0.153,-0.593,0.757,0.537,-0.158,0.282 (inactive),0.0655,-0.12,0.6,2.02,-0.415,1.2,-0.111,0.505
COc1ccc([Si](C)(C)[C@H]2[C@H](CCO)O[C@@]3(C(=O)N(Cc4cccc(N5C(=O)c6ccccc6Oc6ccccc65)c4)c4ccccc43)[C@@H]2C)cc1,0.72,-4.89,-0.296,0.29,0.53,-0.091,-0.262,-0.0816,0.449,0.71,0.446,0.142 (inactive),-0.0647,-0.147,0.287,0.575,0.755,0.499,-0.122,0.843

# Source: PubChem BioAssay
